Shown are actives, neighbours in structure and some others; about 2.4% of the full set was active somewhere.
D2 antag – D2 dopamine receptor (human) antagonism | P14416 | HEK293 TREx D2 cells, calcium flux, dopamine EC80 | inhibition, % at 10 µM | actives 2% (n = 340,000) | AID 485344; in the data active = inhibition above about 30%; inactive = below that, where a call was filed; note: 0% is about no effect
Target sequence (P14416 whole entry, looked up): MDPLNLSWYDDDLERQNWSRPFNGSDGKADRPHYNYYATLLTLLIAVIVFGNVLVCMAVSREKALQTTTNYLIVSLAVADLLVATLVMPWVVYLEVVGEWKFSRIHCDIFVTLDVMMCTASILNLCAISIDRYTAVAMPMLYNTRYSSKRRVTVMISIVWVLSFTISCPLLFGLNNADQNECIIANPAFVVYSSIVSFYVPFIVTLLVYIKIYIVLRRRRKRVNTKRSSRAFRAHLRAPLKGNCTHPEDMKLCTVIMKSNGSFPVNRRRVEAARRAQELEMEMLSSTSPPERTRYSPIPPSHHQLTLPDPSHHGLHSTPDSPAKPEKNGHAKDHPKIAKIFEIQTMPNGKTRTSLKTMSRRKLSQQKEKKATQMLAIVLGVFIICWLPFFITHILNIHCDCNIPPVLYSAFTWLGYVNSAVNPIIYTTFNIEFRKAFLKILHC
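Dopamine at EC80 is the agonist stimulus; test compounds precede it by 180 s. Calcium flux read kinetically in a force-coupled, inducible HEK293 T-REx D2 cell line.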
D2 ag-1 – activates the human D2 dopamine receptor; AID 624465; actives 0.084% (n = 360,000); activation, % (test concentration not listed); DiscoveRx PathHunter D2 beta-arrestin, luminescence, 90 min; 100% = 57 uM dopamine signal; in the data active = activation above about 40%; inconclusive = between about 15% and that limit
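DiscoveRx PathHunter D2 beta-arrestin cells (2,100/well) attached overnight, then compound-stimulated 90 min at 37 C in HBSS/10 mM HEPES/0.1% Tween-20 buffer; beta-galactosidase complementation read by luminescence after 1 h at ambient temperature. Dopamine 57 uM final (EC100) as control.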
D2 ag-2 – agonists of human D2 dopamine receptor | P14416 | HEK293 T-REx D2 cells, calcium flux agonist mode | activation, % at 2 µM | actives 0.53% (n = 340,000);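 active = activation over 3 SD above normal in the single-dose calcium agonist read, cut at about 30% in these data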; note: 0% is about no effect
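Tetracycline-induced HEK293 Trex cells with D2 receptor force-coupled to calcium signaling, plated overnight at 30 C and loaded with no-wash calcium dye. Calcium flux read kinetically for 180 s after compound addition; responses flag agonists.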
D2 PAM-1 – positive allosteric modulators of human D2 dopamine receptor | potentiation, % (no concentration beside the values) | P14416 | AID 624464 | DiscoveRx D2 beta-arrestin cells, luminescence, 90 min; 100% = 57 uM dopamine signal | actives 0.23% (n = 360,000); in the data active = potentiation above about 50%; inconclusive = mostly about 30% to 49%
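PathHunter beta-arrestin assay in DiscoveRx D2 cells. Compounds were added with an EC20 of dopamine (50 nM final) for 90 min at 37 deg C. Luminescence was read 1 h after detection reagent, with 57 uM dopamine as the EC100 control.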
D2 PAM-2 – positive allosteric modulators of human D2 dopamine receptor. HEK293 T-REx D2, calcium flux, EC20 dopamine potentiation. AID 485347. actives 0.34% (n = 340,000). potentiation, % at 10 µM. P14416;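 active = potentiation over 3 SD above the plate norm, cut at about 30% in these data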; note: 0% is about no effect
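Potentiation of an EC20 dopamine calcium response measured kinetically over 180 s, after a preceding 180 s compound-only read flagging agonists. Cells: inducible Hek293 Trex D2 line, 4000/well, cultured overnight at 30 C before dye loading.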
* hit, by the source's call; u = inconclusive; x = no result shown.

SMILES | D2 antag | D2 ag-1 | D2 ag-2 | D2 PAM-1 | D2 PAM-2
Nc1ccc2nc(CCc3ccccc3)[nH]c2c1 | -9 | -1 | -1 | -2 | 0
Nc1ccc(-c2ncc(-c3ccccc3)o2)cc1 | 0 | 2 | -2 | -4 | -4
CCCc1nnc(NC(=O)CCS(=O)(=O)c2ccccc2)s1 | -16 | 0 | 0 | -4 | 32*
Cc1ccc(SCC(=O)Nc2ccc(N3CCN(C)CC3)c(F)c2)c(C)c1 | 3 | 0 | 5 | 57* | -17
COc1ccc(-n2nc([N+](=O)[O-])c(=NCc3cccnc3)n2O)cc1 | -11 | u | -1 | u | -3
CCCn1c2ccccc2c2cnn(CC(=O)N(CCCOC)Cc3ccco3)c(=O)c21 | x | x | 0 | x | 7
COCCNC(=O)CCN1N=C(c2ccccc2)CCC1=O | 1 | -1 | 0 | -4 | 5
O=C(OCCN1C(=O)c2cccc3c(N4CCOCC4)ccc(c23)C1=O)c1ccc(Cl)cc1Cl | 27 | -1 | 36* | -18 | -10
CCCCS(=O)(=O)N1C2=NC(C(=O)OC)=C(C(=O)OC)[C@@H]3N(C)c4ccc(OC)cc4[C@]23C[C@H]1C(=O)OC | 34* | -3 | 0 | -4 | 3
NC(=O)N=Nc1c2[nH]c3ccccc3nc-2c2ccccc12 | -13 | 3 | 0 | 15 | 0
Cn1c(N)c(C(=O)CSc2n[nH]c(N)n2)c(=O)n(C)c1=O | -12 | -2 | 0 | -31 | 7
O=C(CCCC(=O)OCC(=O)c1ccc(F)cc1)Nc1cc(C(F)(F)F)ccc1Cl | 47* | -4 | 1 | 0 | -20
CCc1cc2c(cc3c(=O)n(CC(=O)NCCCN4CCCCCC4)nc(CC)n32)s1 | 33* | -6 | -1 | -1 | -21
CO/N=C(/CS(=O)(=O)Cc1ccccc1Cl)c1ccc(Cl)cc1Cl | 43* | -5 | 2 | -16 | -7
Cn1nccc1/C=C(/C#N)S(=O)(=O)c1ccccc1 | 31* | -2 | 0 | -6 | -4
Cc1cccc(N(CC(=O)NC2CCCC2)C(=O)CS(=O)CC(=O)Nc2ccc3c(c2)OCO3)c1C (stereo not given) | -11 | -3 | 1 | -7 | -5
O=C(CCS(=O)(=O)c1cccc2nonc12)NC1CCCCCC1 | -14 | -1 | 0 | -3 | 0
Cc1ccccc1C1=CCN(c2ncc(NC(=O)c3ccc(Cl)cc3)cc2C(=O)O)CC1 | x | x | 0 | x | -19
Cc1ccc(N(Cc2ccccc2)C(=O)c2cc(S(=O)(=O)N3CCOCC3)ccc2F)cc1 | -2 | 0 | 0 | -26 | -6
Cc1c(Cl)c([N+](=O)[O-])nn1CC(=O)NC1CCCCC1 | 11 | -4 | 0 | -9 | -6
CC(C)(C)OC(=O)N1CCC[C@H]1C(=O)Nc1ccc(C#N)cc1 | 63* | -5 | 0 | -6 | -7
CCOC(=O)/C(=C\c1ccccc1)C(=O)CCN1CCOCC1 | x | -3 | x | -7 | x
O=C1O/C(=C/c2ccccc2)c2ccccc21 | -2 | 2 | -1 | 19 | 0
CCCC(c1nnnn1C(C)(C)C)N1CCN(C(=O)c2ccco2)CC1 (stereo not given) | 4 | -2 | 1 | -5 | 1
COc1ccc(OC)c(/C=C/C(=O)Nc2ccc3c(c2)CCC3)c1 | 49* | -2 | -1 | -42 | -26
SMILES | D2 antag | D2 ag-1 | D2 ag-2 | D2 PAM-1 | D2 PAM-2
COC(=O)c1ccc(NC(=S)NCCC2=CCCCC2)cc1 | 55* | -1 | 0 | -19 | -16
CCCn1c2ccccc2c2nc3ccccc3nc21 | 0 | -4 | -1 | -13 | 47*
CCCOc1ccc(-c2c(C(=O)N/N=C/c3ccc(C)o3)nnn2-c2nonc2N)cc1 | -1 | -1 | 0 | -6 | 90*
COc1ccc(Br)cc1CN1CCN(Cc2c[nH]c3ccccc23)CC1 | 87* | -3 | 2 | -15 | -22
O=C(CSc1nnc(N2CCCC2)n1-c1ccccc1Cl)N1CCN(c2ccccn2)CC1 | 10 | -3 | 0 | 0 | 5
CCOc1ccc(Oc2ccccc2NC(=O)C2=COCCO2)cc1 | 37* | -7 | 0 | -14 | 5
CCOC(=O)N1CCN(C(=O)c2cc(C)no2)CC1 | 21 | -3 | 0 | -2 | 30*
COc1ccc(N(CC(=O)NCCc2ccc(C)cc2)S(=O)(=O)c2c(C)noc2C)cc1 | 1 | 4 | 0 | 19 | -7
COC(=O)c1c(NC(=O)Cc2cccs2)sc2c1CCCC2 | -2 | -3 | 0 | 3 | 3
CCC(CC)NC(=O)CN1CCN(S(=O)(=O)c2ccc(Br)s2)CC1 | -4 | 2 | -1 | 50* | 0
COc1cc2[nH]c(C(=O)NCc3ccccc3)cc2c(OC)c1OC | 84* | 1 | -1 | -21 | -15
Nc1nc(NCCO)nc(N2CCCCCC2)c1[N+](=O)[O-] | -6 | 1 | 1 | 4 | 3
O=C(Nc1cc(C(F)(F)F)ccc1F)C1Cc2c(-c3ccccc3Oc3ccccc3)ccnc2O1 (stereo not given) | x | -4 | x | -3 | x
CCS(=O)(=O)N1CCCC(C(=O)NC2CCCCC2C)C1 (stereo not given) | 9 | -2 | 0 | -4 | -5
CN(C(=O)COC(=O)C1CCN(S(=O)(=O)c2ccc3c(c2)OCCO3)CC1)c1ccccc1 | 6 | -1 | 1 | -6 | 7
Cc1nnc2ccc(-c3ccc(NS(C)(=O)=O)cc3)nn12 | 33* | 3 | 1 | 1 | 15
COc1ccc(C(=O)NCC(=O)OCC(=O)Nc2ncc(Cl)cc2Cl)cc1[N+](=O)[O-] | -30 | 1 | 0 | -1 | 12
NC(=O)C1CCCNC1 (stereo not given) | 47* | 0 | 2 | 1 | -12
CN(C)c1ccc(-c2nnc(SCC3CCCO3)n2C)cc1 (stereo not given) | 32* | 1 | 0 | -6 | 3
O=C1C=C(Nc2ccc(F)cc2)c2ccccc2C1=O | 8 | 9 | 0 | 50* | 4
C=CCn1c(C)cc(C(=O)Cn2c(C(C)O)nc3ccccc32)c1C (stereo not given) | 1 | 0 | -1 | -2 | 2
Cc1oc(C(C)(C)C)cc1C(=O)NC1CCN(Cc2ccccc2)CC1 | 85* | -5 | 1 | -20 | -23
COCC(=O)N[C@@H]1c2cc(OC)c(OC)cc2C[C@H]1OCc1ccccc1 | x | 0 | x | -1 | x
Cc1ccccc1-c1n[nH]nc1C1=CC(=O)CC(C)(C)C1 | x | -7 | x | 5 | x

Assay outcomes: PubChem, National Center for Advancing Translational Sciences (NCATS)
